# Assay outcomes from PubChem.
# Hits are enriched below; roughly 10% of the tested compounds scored in any of these assays.
# HPGD block: blocks human HPGD enzyme activity | P15428 | hit rate 4.3% among 150,000 | AID 894 | purified HPGD, NADH fluorescence kinetic, PGE2 substrate | Potency, µM, usual class: inhibitors
# Target sequence (P15428 whole entry, looked up): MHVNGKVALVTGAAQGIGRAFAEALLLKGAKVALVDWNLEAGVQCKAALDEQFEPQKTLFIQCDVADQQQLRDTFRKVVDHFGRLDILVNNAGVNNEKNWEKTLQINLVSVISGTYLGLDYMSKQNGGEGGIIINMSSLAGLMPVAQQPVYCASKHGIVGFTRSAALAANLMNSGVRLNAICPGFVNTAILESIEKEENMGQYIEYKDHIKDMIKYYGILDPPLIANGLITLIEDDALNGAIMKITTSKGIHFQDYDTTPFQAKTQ
#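 20 nM HPGD preincubated 15 min at room temperature with compound in 50 mM Tris-HCl pH 8, 0.01% Tween 20. Started with 1 mM NAD+ and 30 uM prostaglandin E2; NADH fluorescence (360/450 nm) read 5 times over 30-s intervals, last minus first.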
# LMNA splice mod: changes lamin A minigene splicing in HeLa cells | hit rate 0.01% among 200,000 | HeLa LMNA splicing GFP/RFP minigene ratio, 48 h | AID 1487 | Potency, µM (highest dose often 46.1 µM), actives largely listed as inhibitors; active means well fitted inhibition curve with a large enough effect in the signal ratio, with a control signal flat, not every such curve was filed as active; inconclusive means small, poorly fitted or top-dose-only effect, or effect the other way, or a change in a side signal; the % refers to the signal ratio
#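 S3 HeLa stable clones carrying a lamin A-EGFP splicing minigene plus DsRed2 were seeded at 600 cells/well in Opti-MEM with 2% FBS, pin-dosed and incubated 48 h at 37°C. Acumen cytometry (488 nm) gave the GFP/RFP total-intensity ratio.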
# IMPase cell inh: cell-permeable inhibitors of inositol monophosphatase (IMPase). P97697. AID 901. 120,000 tested, under 10 active. CHO-M1 cells, IP1 accumulation, HTRF TR-FRET ratio. inhibition (IP1 accumulation), % at 46.1 µM; active means well fitted curve in the direction sought with a large enough effect in the signal ratio, not every such curve was filed as active; inconclusive means small, poorly fitted or top-dose-only effect, or a change in a side signal; inactive means no such curve, though single readings can be large or run the other way; the % refers to the signal ratio;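 further: cells stimulated with carbachol in lithium chloride buffer; higher means more IMPase inhibition seen as more IP1 and lower FRET ratio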
#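 Carbachol-driven Gq signalling in CHO-M1 cells (2000/well) generates IP1. Compounds that block IMPase raise IP1 and so reduce the FRET signal from Eu-anti-IP1 and d2-IP1 after a 10 min room-temperature lysis.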
# ALDH1A1 inh: inhibitors of human aldehyde dehydrogenase 1A1 | Purified ALDH1A1, NADH fluorescence, propionaldehyde substrate | Potency, µM (series often up to 75.3 µM), most hits filed as inhibitors | hit rate 7.3% among 220,000 | AID 1030
# Target sequence (P00352 whole entry, looked up): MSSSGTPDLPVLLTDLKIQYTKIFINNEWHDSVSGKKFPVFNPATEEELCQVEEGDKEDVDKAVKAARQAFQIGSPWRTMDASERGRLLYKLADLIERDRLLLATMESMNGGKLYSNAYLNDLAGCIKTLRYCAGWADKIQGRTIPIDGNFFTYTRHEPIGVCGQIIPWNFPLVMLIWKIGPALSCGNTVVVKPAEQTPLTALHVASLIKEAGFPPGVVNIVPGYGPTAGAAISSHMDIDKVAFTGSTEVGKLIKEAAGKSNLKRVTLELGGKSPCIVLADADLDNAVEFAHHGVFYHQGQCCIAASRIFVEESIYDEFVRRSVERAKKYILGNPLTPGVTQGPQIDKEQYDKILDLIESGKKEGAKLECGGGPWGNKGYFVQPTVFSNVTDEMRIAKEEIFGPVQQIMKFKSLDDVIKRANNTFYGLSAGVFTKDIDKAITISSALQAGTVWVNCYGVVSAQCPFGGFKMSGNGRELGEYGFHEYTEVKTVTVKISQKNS
# Luc counter: Kinase-Glo luciferase inhibition (counter-screen); Kinase-Glo luciferase, ATP luminescence, 8 min; Potency, µM (highest dose often 38.3 µM), actives largely listed as inhibitors; hit rate 0.28% among 200,000; AID 1379; active means well fitted inhibition curve with a large enough effect; inconclusive means small, poorly fitted or top-dose-only effect; further: nearly all actives have a fitted effect of over 60% in size
#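 Substrate mix (final 50 mM imidazole pH 7.2, 50 mM KCl, 7 mM MgCl2, 10 uM ATP, 0.01% Tween 20, 0.05% BSA) plus pin-tool compound, then Kinase-Glo detection mix; 8 min ambient, luminescence read.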
# PNC assembly inh: perinucleolar compartment assembly inhibition; PC3M PTB-GFP, PNC prevalence imaging, 16 h; stronger effect = lower value; activity change (PNC), negative = inhibition, % at 10 µM; hit rate 3.1% among 140,000;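 active means readout at or below -70, meaning at least 70% loss of cells showing the perinucleolar compartment, a nuclear body marking cancer cells; inconclusive means readout between -30 and a set limit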
#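 Read-out is percentage of cells bearing a perinucleolar compartment, from automated 20x imaging of fixed, Hoechst-stained PC3M PTB-GFP cells. Cells were seeded 4 h, then exposed 16 h to compound (23 nl of library stock) in duplicate plates.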
# Hits are given with their value; i = inactive; ? = inconclusive; nt = no result given; [ ] = another dose, or the depositor's remark. Unless noted, the call rests on the fitted dose curve; in most records, active means well fitted inhibition curve with a large enough effect (not every such curve was filed as active); inconclusive means small, poorly fitted or top-dose-only effect, or another doubt; inactive means no such curve, though single readings can be large or run the other way.
SMILES,HPGD block,LMNA splice mod,IMPase cell inh,ALDH1A1 inh,Luc counter,PNC assembly inh
Cc1nn(CC(=O)Nc2ccccc2F)c(=O)c2c(C)n(-c3ccc(Cl)cc3)nc12,nt,i,nt,nt,nt,nt
CCCN1C(=O)c2cc(C(=O)Nc3ccc(OC)c(OC)c3)ccc2C1Nc1ccc(OC)c(OC)c1 (stereo not given),nt,i,nt,?,i,nt
COc1ccc(C2SCCN2C(=S)Nc2cccc(Cl)c2)cc1 (stereo not given),i,?,nt,?,i,-102
CC(=O)c1ccc(NC(=O)c2cn(-c3ccccc3)nc2-c2ccc(Br)cc2)cc1,nt,nt,i,nt,nt,nt
CC(C)n1c(=S)[nH]c2c1c(=O)[nH]c(=O)n2C,8.91µM,i,i,2µM,i,i
COc1ncc2nc(-c3ccc(Cl)cc3)c(=O)n(Cc3cccs3)c2n1,nt,i,nt,?,nt,nt
COc1ccccc1-c1nnc2n1N=C(C)CS2,i,i,i,i,i,i
Cc1ccc(-n2c(SCn3nnc4ccccc4c3=O)nnc2-c2cccnc2)c(C)c1,i,i,i,22µM,i,i
CC(=O)N1c2ccc(S(=O)(=O)N3CCN(c4ccc(C)cc4C)CC3)cc2CC1C (stereo not given),nt,i,nt,nt,nt,nt
CC(=O)c1ccccc1NCC(=O)Nc1ccc(C)cc1,nt,nt,nt,13µM,i,nt
CC1CCN(C(=O)CSc2nc3c(cnn3-c3ccccc3)c(=O)[nH]2)CC1,?,i,i,?,i,i
NC(C(=O)O)c1cccc(O)c1 (stereo not given),nt,nt,nt,i,nt,nt
COc1cc(/C=C(\C#N)C(N)=O)ccc1OS(=O)(=O)c1ccc(C)cc1,28.2µM,i,nt,17.8µM,i,i
N#CC1=C(N)NC(SCC(=O)Nc2ccccc2)=C(C#N)C12CCCC2,18µM,i,i,4.5µM,i,i
COc1ccc(CCNC(=O)CSc2nc3nc(C)c(Cc4ccc(C)cc4)c(C)n3n2)cc1OC,nt,i,nt,nt,nt,nt
Cc1c(Cl)cccc1NC(=O)CSc1cc(-c2ccccc2)ncn1,nt,i,nt,nt,nt,nt
CN(CC(=O)Nc1ccc([N+](=O)[O-])cc1Br)Cc1c(F)cccc1Cl,nt,nt,nt,10µM,nt,nt
CCCn1c(-c2ccc(F)cc2)nc2c(NCCN(C)C)nc(C)nc21,?,nt,nt,?,i,nt
CCC(C(=O)Nc1ccsc1C(=O)OC)c1ccccc1 (stereo not given),nt,nt,nt,11µM,i,nt
O=C(CN1CC(c2ccccc2)CC1=O)N/N=C/c1cc(Br)ccc1O (stereo not given),?,?,i,25µM,i,i
Cc1ccc(S(=O)(=O)N[C@H]2COC(=O)C/C=C\[C@@H](C)[C@H](NS(=O)(=O)c3ccc(C)cc3)COC(=O)C/C=C\[C@H]2C)cc1,nt,nt,nt,i[13.5 µM],nt,nt
COc1ccc2ccccc2c1C(=O)/C=C\c1ccoc1,?,?,nt,20µM,i,i
CCc1nc(SCC(=O)N2CCC(Cc3ccccc3)CC2)c2c(=O)n(C)c(=O)n(C)c2n1,i,i,?,i,i,i
CCOP(=O)(O)c1ccccc1OCCOCCOc1ccccc1P(=O)(O)OCC,i,i,i,4µM,i,?
CCc1ccc2c(O)c3c(cc2c1C(=O)OC)C(=O)c1c(O)ccc(O)c1C3=O,?,nt,nt,i,i,nt
SMILES,HPGD block,LMNA splice mod,IMPase cell inh,ALDH1A1 inh,Luc counter,PNC assembly inh
CCCc1cc(OC)c2c(c1)OCO2,i,nt,nt,?,i,nt
CC(=O)NC1C(=O)N=C(SCC(=O)Nc2c(C)cccc2C)NC1=O (stereo not given),nt,nt,nt,?,i,nt
COc1ccccc1NCc1ccc([N+](=O)[O-])s1,i,i,nt,14µM,i,?
O=C1c2ccccc2C(=O)N1CCCCN(C(=O)c1ccco1)c1ccc(Cl)cc1,i,i,i,7.9µM,i,i
CC(/C=C1\N=C(SCc2ccccc2)SC1=O)=C\c1ccccc1,i,i,nt,22.4µM,i,?
N#C/C(=C\c1cn[nH]c1-c1ccc(Cl)cc1)C(=O)NC1CC1,i,?,nt,i,i,i
CCOC(=O)CSc1nnc(CSc2nc3ccccc3s2)n1C,i,i,i,?,i,-97
Cc1ccc(OS(=O)(=O)c2ccccc2)c(/C=N/N=C2\NC(=O)C(C)S2)c1 (stereo not given),i,?,i,i,i,-82
Cc1ccc(C)c(NC(=O)COc2cccc3c2CCN(Cc2ccccc2)C3=O)c1,i,?,i,i,i,i
COc1cccc(Nc2nc(CN3CCOCC3)nc3sc4c(c23)CCCC4)c1,i,i,i,i,i,i
O=C(COC(=O)c1cccc(S(=O)(=O)N2CCOCC2)c1)Nc1ccc2c(c1)OCO2,i,?,i,i,i,-100
CCC(=O)Nc1sc2c(c1C(=O)N(C)C)CCCCC2,i,i,i,?,i,i
Cc1ccc(C)c(N2CCN(C(=O)c3cc4c(=O)n(Cc5ccco5)ccc4nc3C)CC2)c1,nt,i,nt,nt,nt,nt
Cc1csc(SCC(=O)Nc2nc3ccccc3s2)n1,i,i,i,?,i,i
COC1CCCCC1NS(=O)(=O)c1ccccc1 (stereo not given),i,i,i,?,i,i
COc1ccc(CCNC(=O)CN(C)S(=O)(=O)c2ccc(Br)s2)cc1OC,i,i,nt,i,i,-83
CCCOC(=O)CSC1=C(C#N)C(c2ccccc2OC)C(C#N)C(=O)N1 (stereo not given),i,i,i,i,i,-97.4
CSC(=NNC(=O)c1ccc(O)cc1)SC,16µM,i,i,i,?,i
CC1CCCCN1S(=O)(=O)c1ccc(S(=O)(=O)N2CCN(c3ccc(F)cc3)CC2)cc1 (stereo not given),i,i,i,i,i,-114
CCCOc1cccc(C(=O)NC(=S)Nc2cccc(NC(=O)c3ccccc3Cl)c2)c1,i,i,nt,12.6µM,i,?
CN(C)c1ccc(NC(=O)/C=C/c2c(Cl)cccc2Cl)cc1,i,?,i,?,i,-93
Cc1ccc(S(=O)(=O)N2CCC(=O)N(C(COCc3ccc(Cl)cc3)C(C)C)CC2)cc1 (stereo not given),i,?,nt,?,i,-119
Brc1ccccc1OCCCN1CCOCC1,i,i,i,i,i,-100
COc1cccc([C@@H]2Oc3ccc(Br)cc3C[C@H]2OC(=O)NCCc2ccc(OC)c(OC)c2)c1,i,nt,nt,i,i,nt
COCCNC(=O)CN1C(=O)CCn2nc(-c3cn(C)c4ccccc34)cc21,nt,i,nt,nt,nt,nt
SMILES,HPGD block,LMNA splice mod,IMPase cell inh,ALDH1A1 inh,Luc counter,PNC assembly inh
CCCCn1c(O)c(/C=C/C=C/C=Nc2ccccc2)sc1=S,nt,?,nt,17.8µM,8.91µM,nt
O=C(c1ccccc1)c1ccc2nc[nH]c2c1,22µM,i,i[1.84 µM],?,i,i
O=C(CCSc1nc(-c2ccco2)cc(C(F)(F)F)n1)N1CCN(c2ccccn2)CC1,i,?,i,?,i,?
Cc1ccc(Nc2cnn(C34CC5CC(CC(CC(=O)O)(C5)C3)C4)c(=O)c2Cl)cc1,i,i,i,?,i,i
COc1cc2c(cc1O)[C@@H](c1cc(O)c(O)c(OC)c1)[C@@](O)(C(=O)O)[C@@H](CO)[C@@H]2O,i,nt,nt,i[13.5 µM],i[7.66 µM],nt
C=C(C)C(=O)OCCCCCC,i,nt,nt,i,nt,nt
